Data taken from PubChem BioAssay (Tox21).
Unmarked numbers belong to inactive results. Results filed as inconclusive are left out. Entries that show only a call come without a potency. The source made the active and inactive calls. Unless noted, calls come from the whole dose curve; as a rule, active = well fitted curve in the direction sought with a large enough effect in the repeat runs; inconclusive = weak or mixed curves; inactive = no such curve, though single readings can be large; an effect the other way counts as inactive or inconclusive.

Legend:
[1] = qHTS assay for small molecule agonists of the p53 signaling pathway (AID 651631; calls by dose curve; note: nearly all actives have a fitted effect of over 15% in size; note: potency is the fitted concentration of half-maximal effect)
How it was run: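 Quantitative high-throughput format: 4,000 p53RE-bla HCT-116 cells/well, 5 h pre-incubation, 16 h compound exposure at 37 °C, 2 h room-temperature substrate step, fluorescence intensity measured.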

[2] = target: Androgen receptor (Homo sapiens) (UniProt P10275); test: qHTS assay to identify small molecule antagonists of the androgen receptor (AR) signaling pathway using the MDA cell line (AID 743042; note: nearly all actives have a fitted effect of over 55% in size; note: potency is the fitted concentration of half-maximal effect)
Chain of Androgen receptor (Homo sapiens) (P10275 whole entry, looked up): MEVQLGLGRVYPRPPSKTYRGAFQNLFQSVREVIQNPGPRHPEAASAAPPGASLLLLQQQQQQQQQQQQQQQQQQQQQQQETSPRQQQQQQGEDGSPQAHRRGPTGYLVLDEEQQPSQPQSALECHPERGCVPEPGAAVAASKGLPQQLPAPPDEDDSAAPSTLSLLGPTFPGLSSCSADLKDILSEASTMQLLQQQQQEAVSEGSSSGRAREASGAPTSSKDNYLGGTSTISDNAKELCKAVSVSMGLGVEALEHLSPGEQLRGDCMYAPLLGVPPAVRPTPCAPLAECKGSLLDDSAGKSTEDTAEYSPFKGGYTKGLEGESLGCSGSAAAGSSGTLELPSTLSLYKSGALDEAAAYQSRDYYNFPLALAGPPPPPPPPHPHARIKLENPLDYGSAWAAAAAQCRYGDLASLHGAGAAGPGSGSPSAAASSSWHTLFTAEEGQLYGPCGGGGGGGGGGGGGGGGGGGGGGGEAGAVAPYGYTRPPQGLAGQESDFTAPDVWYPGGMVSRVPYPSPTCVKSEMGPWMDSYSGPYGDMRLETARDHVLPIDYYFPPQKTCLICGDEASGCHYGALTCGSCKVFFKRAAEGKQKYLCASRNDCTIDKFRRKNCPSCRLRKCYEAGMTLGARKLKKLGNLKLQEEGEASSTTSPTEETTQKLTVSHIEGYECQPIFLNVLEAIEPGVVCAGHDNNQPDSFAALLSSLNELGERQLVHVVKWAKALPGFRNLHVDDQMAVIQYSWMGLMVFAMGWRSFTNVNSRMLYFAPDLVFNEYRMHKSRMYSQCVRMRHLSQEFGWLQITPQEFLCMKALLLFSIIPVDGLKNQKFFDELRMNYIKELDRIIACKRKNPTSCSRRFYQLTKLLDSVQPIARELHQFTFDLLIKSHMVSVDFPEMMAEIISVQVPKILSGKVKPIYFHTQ
How it was run: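 MDA-kb2 breast carcinoma cells carrying MMTV-luciferase (AR/GR responsive) were co-treated with compounds and the agonist R1881 for 16 h at 37C. Inhibition read as ONE-Glo luminescence; CellTiter-Fluor fluorescence measured in parallel for cytotoxicity.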

[3] = target: Nuclear receptor subfamily 1 group I member 2 (Rattus norvegicus) (UniProt Q9R1A7); test: Rat pregnane X receptor (rPXR) activation by small molecules, qHTS assay (AID 1346983); conditions: rPXR luciferase reporter cells, One-Glo luminescence, 24 h; max activation: active compounds read high; note: nearly all actives have a fitted effect of over 20% in size
Chain of Nuclear receptor subfamily 1 group I member 2 (Rattus norvegicus) (Q9R1A7 whole entry, looked up): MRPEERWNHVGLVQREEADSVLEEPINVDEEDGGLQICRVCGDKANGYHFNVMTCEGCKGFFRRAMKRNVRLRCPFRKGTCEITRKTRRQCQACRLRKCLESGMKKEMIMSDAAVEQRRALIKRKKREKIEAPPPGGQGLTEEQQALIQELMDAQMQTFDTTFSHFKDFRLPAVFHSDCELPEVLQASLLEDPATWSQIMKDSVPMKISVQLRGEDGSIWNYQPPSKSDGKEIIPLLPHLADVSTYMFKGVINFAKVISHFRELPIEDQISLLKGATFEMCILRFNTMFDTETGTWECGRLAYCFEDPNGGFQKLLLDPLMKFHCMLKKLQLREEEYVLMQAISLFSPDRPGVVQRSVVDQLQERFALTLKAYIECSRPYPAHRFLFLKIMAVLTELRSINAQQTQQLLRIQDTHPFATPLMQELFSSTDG
How it was run: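 Cell-based rPXR activation assay: rPXR cells, 2,000 per well, rested 5hr at 37 C, then exposed to compounds in DMSO for 24 hr at 37 C. Luciferase activity read by One-Glo luminescence after 30 min at room temperature.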

[4] = target: Nuclear receptor subfamily 1 group I member 2 (Homo sapiens) (UniProt O75469); test: Human pregnane X receptor (PXR) activation by small molecules, qHTS assay (AID 1346985); note: nearly all actives have a fitted effect of over 40% in size
How it was run: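 DPX-2 cells (HepG2 co-transfected with a PXR response element and a CYP3A4-promoter luciferase construct) were seeded at 2,000 per well, rested 5 hr at 37C, then exposed to DMSO-dissolved compounds for 24 hr. Activation was read as luciferase luminescence.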

[5] = qHTS assay for small molecule activators of the heat shock response signaling pathway (AID 743210; active = well fitted activation curve with a large enough effect in the signal ratio in the repeat runs, with a control signal flat, not every such curve was filed as active; the % refers to the signal ratio;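 note: HeLa cells with beta-lactamase reporter driven by heat shock elements; series mostly up to about 63 µM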)
How it was run: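 Quantitative high-throughput format using an engineered HeLa line in which heat shock response elements drive beta-lactamase; after 5 h with compound, cells received a B/G FRET substrate and fluorescence was read.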

[6] = Caspase-3/7 induction in HepG2 cells by small molecules, qHTS assay (AID 1346978); note: nearly all actives have a fitted effect of over 15% in size
How it was run: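 Wild-type HepG2 cells, 2,000/well, settled 5 hr at 37 C and 5% CO2, then compound-treated for 17 hr; caspase-3/7 activity read by luminescent Caspase-Glo 3/7 after 30 min at room temperature.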

[7] = target: Acetylcholinesterase (Homo sapiens) (UniProt P22303); test: Acetylcholinesterase (AChE) small molecule antagonists: enzyme-based qHTS assay with human liver microsomes (AID 1347399; calls by dose curve; note: nearly all actives have a fitted effect of over 60% in size); conditions: Potency: qHTS inhibition; outcome: qHTS inhibition
Chain of Acetylcholinesterase (Homo sapiens) (P22303 whole entry, looked up): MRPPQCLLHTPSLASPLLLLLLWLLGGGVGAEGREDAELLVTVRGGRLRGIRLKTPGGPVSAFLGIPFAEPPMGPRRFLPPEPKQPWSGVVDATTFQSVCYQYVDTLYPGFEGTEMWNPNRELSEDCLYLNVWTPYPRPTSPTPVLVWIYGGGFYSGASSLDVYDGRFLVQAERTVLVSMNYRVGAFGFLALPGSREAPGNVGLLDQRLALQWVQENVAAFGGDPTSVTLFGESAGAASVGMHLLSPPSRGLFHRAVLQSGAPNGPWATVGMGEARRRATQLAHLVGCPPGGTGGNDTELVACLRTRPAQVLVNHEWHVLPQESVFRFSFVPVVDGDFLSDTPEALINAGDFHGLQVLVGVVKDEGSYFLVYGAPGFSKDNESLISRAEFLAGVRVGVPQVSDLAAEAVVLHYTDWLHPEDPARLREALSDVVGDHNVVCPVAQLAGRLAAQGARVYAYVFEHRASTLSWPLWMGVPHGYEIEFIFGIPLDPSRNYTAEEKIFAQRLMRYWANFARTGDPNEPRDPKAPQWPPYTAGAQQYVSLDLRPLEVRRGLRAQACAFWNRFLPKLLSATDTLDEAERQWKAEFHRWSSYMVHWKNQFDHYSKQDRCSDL
How it was run: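 Recombinant human AChE (50 mU/mL in the enzyme mix) and human liver microsomes (0.25 mg/mL final) were preincubated with compound and NADPH (0.25 mg/mL final) for 30 min at 37 C. Acetylthiocholine/DTNB was then added; thiocholine was read colorimetrically after 10 min at room temperature.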

[8] = target: Androgen receptor (Homo sapiens) (UniProt P10275); test: qHTS assay to identify small molecule antagonists of the androgen receptor (AR) signaling pathway (AID 743035; active = well fitted inhibition curve with a large enough effect in the signal ratio in the repeat runs, not every such curve was filed as active; the % refers to the signal ratio)
How it was run: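 HEK293 cells stably carrying UAS-beta-lactamase reporter, 2,000/well, given compounds plus R1881 agonist and incubated 16 h at 37C. LiveBLAzer B/G FRET substrate then added for 2 h at room temperature before fluorescence reading.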

[9] = target: Androgen receptor (Homo sapiens) (UniProt P10275); test: qHTS assay to identify small molecule agonists of the androgen receptor (AR) signaling pathway (AID 743036; active = well fitted activation curve with a large enough effect in the signal ratio in the repeat runs, with a control signal flat, not every such curve was filed as active; the % refers to the signal ratio)
How it was run: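 Beta-lactamase under UAS control, stably integrated in HEK293 GripTite cells, reports receptor activation. After 16 h compound treatment, cells received FRET substrate for 2 h at room temperature before fluorescence reading.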

[10] = target: Estrogen receptor (Homo sapiens) (UniProt P03372); test: qHTS assay to identify small molecule antagonists of the estrogen receptor alpha (ER-alpha) signaling pathway (AID 743069; active = well fitted curve in the direction sought with a large enough effect in the signal ratio in the repeat runs, not every such curve was filed as active; the % refers to the signal ratio)
Chain of Estrogen receptor (Homo sapiens) (P03372 whole entry, looked up): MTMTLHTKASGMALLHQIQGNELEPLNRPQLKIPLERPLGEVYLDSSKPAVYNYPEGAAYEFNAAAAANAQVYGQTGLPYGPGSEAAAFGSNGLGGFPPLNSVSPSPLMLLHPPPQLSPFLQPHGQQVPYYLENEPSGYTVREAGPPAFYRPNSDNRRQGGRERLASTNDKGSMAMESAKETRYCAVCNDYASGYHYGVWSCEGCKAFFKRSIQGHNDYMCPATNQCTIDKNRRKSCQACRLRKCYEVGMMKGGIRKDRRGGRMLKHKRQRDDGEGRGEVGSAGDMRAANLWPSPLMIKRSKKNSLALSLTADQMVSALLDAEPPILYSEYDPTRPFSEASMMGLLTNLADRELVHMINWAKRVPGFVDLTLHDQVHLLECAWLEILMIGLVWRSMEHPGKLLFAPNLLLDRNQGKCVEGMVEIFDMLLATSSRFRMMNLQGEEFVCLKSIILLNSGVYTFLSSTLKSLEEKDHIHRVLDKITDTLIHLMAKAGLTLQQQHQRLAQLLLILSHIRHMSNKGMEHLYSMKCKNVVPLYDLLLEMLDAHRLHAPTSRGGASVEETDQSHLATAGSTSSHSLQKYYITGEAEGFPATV
How it was run: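 Reporter cells (ER-alpha-bla, HEK293 background) are conditioned overnight in stripped-serum medium (2% charcoal-stripped FBS). Compound and 17beta-estradiol exposure runs 18 hr at 37C, 5% CO2.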

[11] = qHTS assay to identify small molecule phospholipidosis (PLD) inducers (AID 1259344; active = well fitted curve in the direction sought with a large enough effect; an effect the other way counts as inactive or inconclusive)
How it was run: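 Quantitative HTS in HepG2: compound plus LipidTOX Red dye for 24 h, paraformaldehyde fixation with Hoechst 33342, widefield high-content imaging; amiodarone as positive and DMSO as negative control.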

[12] = target: Glucocorticoid receptor (Homo sapiens) (UniProt P04150); test: qHTS assay to identify small molecule antagonists of the glucocorticoid receptor (GR) signaling pathway (AID 720692; active = well fitted inhibition curve with a large enough effect in the signal ratio in the repeat runs, not every such curve was filed as active; the % refers to the signal ratio; note: potency is the fitted concentration of half-maximal effect)
Chain of Glucocorticoid receptor (Homo sapiens) (P04150 whole entry, looked up): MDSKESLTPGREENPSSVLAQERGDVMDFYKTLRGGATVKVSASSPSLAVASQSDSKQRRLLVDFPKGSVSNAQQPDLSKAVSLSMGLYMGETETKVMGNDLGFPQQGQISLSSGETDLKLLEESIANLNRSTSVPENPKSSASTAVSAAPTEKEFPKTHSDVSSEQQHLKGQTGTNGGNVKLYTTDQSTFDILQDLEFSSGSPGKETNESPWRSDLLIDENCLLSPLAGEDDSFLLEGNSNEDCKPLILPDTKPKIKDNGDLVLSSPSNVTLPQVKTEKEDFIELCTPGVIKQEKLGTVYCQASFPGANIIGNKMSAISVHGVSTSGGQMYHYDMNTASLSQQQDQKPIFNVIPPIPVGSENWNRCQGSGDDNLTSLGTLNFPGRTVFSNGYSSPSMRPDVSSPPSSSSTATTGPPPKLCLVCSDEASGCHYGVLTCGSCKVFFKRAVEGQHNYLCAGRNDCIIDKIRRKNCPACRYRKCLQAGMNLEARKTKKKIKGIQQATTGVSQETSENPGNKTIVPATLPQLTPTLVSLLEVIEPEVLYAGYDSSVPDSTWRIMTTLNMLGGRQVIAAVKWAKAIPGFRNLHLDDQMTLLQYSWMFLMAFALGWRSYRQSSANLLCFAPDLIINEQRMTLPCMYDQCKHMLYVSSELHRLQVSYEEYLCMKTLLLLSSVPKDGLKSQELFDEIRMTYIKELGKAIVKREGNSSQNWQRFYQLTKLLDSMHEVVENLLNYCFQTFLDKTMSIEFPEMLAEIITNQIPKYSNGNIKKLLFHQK
How it was run: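 GR-bla HeLa cells carrying a GRE-driven beta-lactamase reporter received compound after 4 h plating, then dexamethasone (5 nM final). After 18 h at 37C, the FRET substrate was loaded for 2 h at room temperature and fluorescence read.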

[13] = qHTS assay for identifying genotoxic compounds that show differential cytotoxicity against isogenic chicken DT40 cell lines with known DNA damage response pathways - Rad54/Ku70 mutant cell line (AID 743015); note: nearly all actives have a fitted effect of over 60% in size; note: potency is the fitted concentration of half-maximal effect
[14] = target: Androgen receptor (Homo sapiens) (UniProt P10275); test: qHTS assay to identify small molecule agonists of the androgen receptor (AR) signaling pathway using the MDA cell line (AID 743040; note: nearly all actives have a fitted effect of over 20% in size)
How it was run: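 Human breast carcinoma MDA-kb2 reporter cells (MMTV-luc, AR/GR elements) were treated for 16 h at 37C in 0% CO2 following a 5 h settling period. Signal was quantified by ONE-Glo luminescence.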

[15] = target: Androgen receptor (Homo sapiens) (UniProt P10275); test: qHTS assay to identify small molecule agonists of the androgen receptor (AR) signaling pathway in the presence of an antagonist (AID 1259381; calls by dose curve; note: nearly all actives have a fitted effect of over 15% in size)
How it was run: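 MDA-kb2 cells carrying MMTV-luciferase (AR/GR responsive), 3,000 cells/well, co-treated with 3.0 uM nilutamide final. Compounds at 15 concentrations, 16 hr at 37C without CO2. Luciferase luminescence read after 30 min with ONE-Glo.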

## COC(COC(N)=O)C1=C(N2CC2)C(=O)C(C)=C(N2CC2)C1=O (centres undefined)
[1]
  Potency: 298 nM (active)
[2]
  Potency: 1330 nM (active)
[3]
  max activation: -20.2%
[4]
  Potency: inactive

## CC(=O)OC(C)=O
[5]
  Potency: inactive
[6]
  Potency: inactive
[7]
  Potency: inactive

## C[C@@H]1[C@H](O)[C@@H](C)/C=C/C=C/CC/C=C/C=C/C=C/C=C/[C@H](O[C@H]2O[C@@H](C)[C@H](O)[C@@H](N)[C@H]2O)CC2O[C@](O)(C[C@@H](O)[C@H](O)CC[C@@H](O)C[C@@H](O)C[C@@H](O)CC(=O)O[C@H]1C)C[C@H](O)[C@H]2C(=O)O
[8]
  Potency: inactive
[9]
  Potency: inactive
[2]
  Potency: inactive
[10]
  Potency: inactive
[11]
  Potency: inactive

## C[C@@H](N)C(=O)c1ccccc1
[12]
  Potency: inactive
[13]
  Potency: inactive
[8]
  Potency: inactive
[9]
  Potency: inactive
[14]
  Potency: inactive
[2]
  Potency: inactive
[11]
  Potency: inactive

## Cc1ccc(C)cc1
[1]
  Potency: inactive
[6]
  Potency: inactive
[7]
  Potency: inactive

## CNc1ccc(C(=O)CC(O)CCC(C)C2OC(=O)CC(O)CC(=O)CC(O)CC(O)CC(O)CC(O)CC3(O)CC(O)C(C(=O)OC)C(CC(O[C@@H]4O[C@H](C)[C@@H](O)[C@H](N)[C@@H]4O)/C=C/C=C/C=C/C=C/C=C/C=C/C=C/C2C)O3)cc1 (some centres undefined)
[12]
  Potency: inactive
[10]
  Potency: inactive
[3]
  max activation: -1.47%
[4]
  Potency: inactive

## C[C@]12CCC(=O)C[C@@H]1CC[C@@H]1[C@@H]2CC[C@@]2(C)[C@H]1CC[C@]2(C)O
[12]
  Potency: 8490 nM (active)
[13]
  Potency: inactive
[11]
  Potency: inactive

## Cc1c(N)cccc1N
[6]
  Potency: inactive
[7]
  Potency: inactive

## COC(=O)[C@]12CCC(C)(C)C[C@H]1[C@H]1C(=O)C=C3[C@@]4(C)C=C(C#N)C(=O)C(C)(C)[C@@H]4CC[C@@]3(C)[C@]1(C)CC2
[2]
  Potency: 2370 nM (active)
[11]
  Potency: inactive

## c1ccc(-c2ccccc2-c2ccccc2)cc1
[15]
  Potency: inactive
[7]
  Potency: inactive

## Clc1cc(Cl)c(-c2c(Cl)c(Cl)cc(Cl)c2Cl)cc1Cl
[6]
  Potency: inactive
[7]
  Potency: inactive

## CCNC1(c2cccs2)CCCCC1=O (centres undefined)
[12]
  Potency: inactive
[13]
  Potency: inactive
[10]
  Potency: inactive
[11]
  Potency: inactive

## COc1cc2c(cc1OC)[C@@H]1CC(=O)[C@@H](CC(C)C)CN1CC2
[6]
  Potency: inactive
[7]
  Potency: inactive

## C1CN(P2(N3CC3)=NP(N3CC3)(N3CC3)=NP(N3CC3)(N3CC3)=N2)CCO1 (centres undefined)
[10]
  Potency: inactive
[11]
  PLD induction: 0.928% [at 7.66 µM]

## N#CC1(N2CCCCC2)CCCCC1
[12]
  Potency: inactive
[13]
  Potency: inactive
[10]
  Potency: inactive
[3]
  max activation: -1.32%
[4]
  Potency: inactive

## CNC(=O)Oc1ccc2c(c1)[C@]1(C)CCN(C)[C@@H]1N2C
[1]
  Potency: inactive
[6]
  Potency: inactive

## O=C1CCO1
[12]
  Potency: inactive
[13]
  Potency: inactive
[8]
  Potency: inactive
[9]
  Potency: inactive
[14]
  Potency: inactive
[2]
  Potency: inactive
[10]
  Potency: inactive
[3]
  max activation: -0.633%
[4]
  Potency: inactive

## CC(C)C[C@H]1C(=O)N2CCC[C@H]2[C@]2(O)O[C@](NC(=O)[C@@H]3C[C@@H]4c5cccc6[nH]cc(c56)C[C@H]4N(C)C3)(C(C)C)C(=O)N12
[13]
  Potency: 29800 nM (active)
[10]
  Potency: inactive
[11]
  Potency: inactive
